# Experimental data: the antibiotic and cytotoxicity screens of Wong et al. (2023)
# Screen size: about 39,000 compounds; about 3,300 (8.5%) were called active. Only a selection was taken, and actives are over-represented in it overall.
# Tested on: HepG2
# Test: cytotoxicity call (relative viability < 0.9)
# Settings: 10 µM
row,Compound,cytotoxicity call
1,COc1ccc(S(=O)(=O)Nc2ccc3c(c2)C(=O)N([C@@H](C)CO)C[C@@H](C)[C@H](CN(C)S(=O)(=O)c2ccc(Cl)cc2)OCCCC[C@H](C)O3)cc1,inactive
2,CSC(=N)NCCC[C@@H](N)C(=O)O,inactive
3,C[C@H]1CN([C@@H](C)CO)C(=O)c2cccc(NC(=O)Nc3cccc4ccccc34)c2O[C@H]1CN(C)Cc1ccc(-c2ccccc2)cc1,inactive
4,C[C@@H]1CCCCO[C@@H](CN(C)S(=O)(=O)c2cccs2)[C@H](C)CN([C@@H](C)CO)C(=O)c2cc(NC(=O)C3CCCCC3)ccc2O1,inactive
5,C[C@H]1CCCCO[C@@H](CN(C)Cc2ccc(C(F)(F)F)cc2)[C@@H](C)CN([C@@H](C)CO)C(=O)c2cc(NC(=O)Nc3ccccc3)ccc2O1,active
6,CCN1[C@H](C(=O)NCCc2cn(C)cn2)[C@@H](CO)[C@@H]2Cn3c(ccc(-c4ccncc4)c3=O)[C@@H]21,inactive
7,CO[C@H]1CN(C)C(=O)c2ccc(NS(C)(=O)=O)cc2OC[C@H](C)N(C(=O)c2ccc3c(c2)OCO3)C[C@H]1C,inactive
8,CC(=O)N1[C@@H]2Cn3c(ccc(-c4ccccc4)c3=O)[C@H]1[C@@H](C(=O)N1CCN(C)CC1)[C@@H]2CO,inactive
9,C[C@H]1CN([C@@H](C)CO)C(=O)c2cc(C#CCN(C)C)cnc2O[C@@H]1CN(C)C(=O)CCN1CCCCC1,inactive
10,COc1ccc(S(=O)(=O)N2C[C@@H](O)COC[C@@H]3O[C@H](CC(=O)NCCCN(C)C)CC[C@H]32)cc1,inactive
11,Cc1ccc(S(=O)(=O)Nc2ccc3c(c2)CC(=O)N([C@@H](C)CO)C[C@H](C)[C@@H](CN(C)Cc2ccc(-c4ccccc4)cc2)O3)cc1,inactive
12,Cc1noc(C)c1S(=O)(=O)Nc1ccc2c(c1)C(=O)N([C@H](C)CO)C[C@H](C)[C@@H](CN(C)S(=O)(=O)c1ccc(Cl)cc1)O2,inactive
13,C[C@H](CO)N1C[C@H](C)[C@H](CN(C)Cc2ccc(C(F)(F)F)cc2)OCCCC[C@H](C)Oc2ccc(NC(=O)Nc3ccccc3)cc2C1=O,active
14,COc1ccc(CN(C)C[C@H]2OCCCC[C@@H](C)Oc3ccc(NC(=O)Nc4ccc(C(F)(F)F)cc4)cc3C(=O)N([C@H](C)CO)C[C@H]2C)cc1,active
15,COc1ccc(S(=O)(=O)N(C)C[C@H]2OCCCC[C@@H](C)Oc3ccc(NC(=O)Nc4ccc(C(F)(F)F)cc4)cc3C(=O)N([C@H](C)CO)C[C@H]2C)cc1,active
16,C[C@H]1CCCCO[C@H](CN(C)S(=O)(=O)c2ccc(Cl)cc2)[C@@H](C)CN([C@@H](C)CO)C(=O)c2cc(NC(=O)Nc3cccc4ccccc34)ccc2O1,inactive
17,COC(=O)N/N=C/c1ccc([N+](=O)[O-])o1,inactive
18,COc1ccc(S(=O)(=O)Nc2ccc3c(c2)C(=O)N([C@@H](C)CO)C[C@@H](C)[C@H](CN(C)S(=O)(=O)c2cn(C)cn2)OCCCC[C@@H](C)O3)cc1,inactive

row,Compound,cytotoxicity call
1,COc1cccc(S(=O)(=O)Nc2ccc3c(c2)[C@H]2C[C@H](CC(=O)N4CCCCC4)O[C@@H](CO)[C@H]2O3)c1,inactive
2,COc1ccc(S(=O)(=O)Nc2ccc3c(c2)C(=O)N([C@H](C)CO)C[C@@H](C)[C@@H](CN(C)S(=O)(=O)c2ccc(Cl)cc2)OCCCC[C@@H](C)O3)cc1,inactive
3,O=C(C1CC1)N1CCCN(C(=O)C2CC2)CC1,inactive
4,O=c1[nH]cnc2nc[nH]c12,inactive
5,C[C@H](CO)N1C[C@H](C)[C@@H](CN(C)S(=O)(=O)c2ccc(-n3cccn3)cc2)OCc2cn(nn2)CCCC1=O,inactive
6,Cc1ccc(S(=O)(=O)Nc2cccc3c2O[C@@H](CN(C)Cc2ccc(C(F)(F)F)cc2)[C@@H](C)CN([C@H](C)CO)C3=O)cc1,inactive
7,C[C@@H]1CN([C@H](C)CO)C(=O)c2cc(NS(=O)(=O)c3cccs3)ccc2O[C@@H](C)CCCCO[C@@H]1CN(C)C(=O)CCC(F)(F)F,inactive
8,C[C@H]1CCCCO[C@H](CN(C)C(=O)Cc2ccccc2)[C@@H](C)CN([C@@H](C)CO)C(=O)c2cc(NC(=O)Nc3ccc4c(c3)OCO4)ccc2O1,inactive
9,O=C(C[C@@H]1C[C@H]2c3cc(NC(=O)Cc4ccncc4)ccc3O[C@H]2[C@H](CO)O1)NCCN1CCCCC1,inactive
10,C[C@@H]1CCCCO[C@@H](CN(C)S(=O)(=O)c2ccccc2)[C@H](C)CN([C@H](C)CO)C(=O)c2cc(NC(=O)Nc3cccc4ccccc34)ccc2O1,inactive
11,C[C@H](CO)N1C[C@H](C)[C@H](CN(C)S(=O)(=O)c2ccccc2)Oc2cc(C#Cc3ccncc3)ccc2S1(=O)=O,active
12,C[C@@H]1CCCCO[C@H](CN(C)Cc2ccc(C(F)(F)F)cc2)[C@H](C)CN([C@H](C)CO)C(=O)c2cc(NC(=O)CCC(F)(F)F)ccc2O1,inactive
13,Cc1noc(C)c1NC(=O)N[C@H]1C=C[C@@H](CC(=O)N2CCN(C)CC2)O[C@@H]1CO,inactive
14,Cc1noc(C)c1NC(=O)Nc1cccc2c1O[C@@H](CN(C)C(=O)Nc1ccc(C(F)(F)F)cc1)[C@@H](C)CN([C@H](C)CO)C2=O,inactive
15,CC(C)NC(=O)N(C)C[C@H]1Oc2ccc(NS(=O)(=O)c3ccc(F)cc3)cc2CC(=O)N([C@@H](C)CO)C[C@@H]1C,inactive
16,COc1ccc(CN(C)C[C@@H]2Oc3ccc(NC(=O)Nc4ccc(C(F)(F)F)cc4)cc3CC(=O)N([C@H](C)CO)C[C@H]2C)cc1,inactive
17,O=c1[nH]c2cc(C(F)(F)F)c(N3CCOCC3)cc2n(CP(=O)(O)O)c1=O,inactive
